Results filed as inconclusive are left out. Where a call stands in place of a potency, no number is given. The source made the active and inactive calls. The call rests on the fitted dose curve; in most records, active means well fitted inhibition curve with a large enough effect; inconclusive means small, poorly fitted or top-dose-only effect; inactive means no such curve, though single readings can be large or run the other way.

This experiment addresses Retinaldehyde dehydrogenase 3 (Homo sapiens) (UniProt P47895). Nature of the experiment: qHTS for Inhibitors of the Aldehyde Dehydrogenase Family (ALDH1A3) Primary screen (AID 2061315). The settings on record: ALDH inhibition qHTS; series mostly up to 56 µM. For orientation: Quantitative high-throughput screening tests each substance at several concentrations.
As to `CCC(C)n1cc(C)c2c(C(=O)NCc3c(C)cc(C)[nH]c3=O)cc(-c3ccc(N4CCNCC4)nc3)cc21` (stereo unspecified), the Potency result was “inactive”. As to `O=C(NCc1ccccc1)c1ccc2c(=O)n(-c3cccc(C(F)(F)F)c3)c(=S)[nH]c2c1`, the Potency entry was “inactive”. `O=C(c1c2ccccc2cc2ccccc12)N1CCC(N2CCC[C@@H](C(=O)N3CCOCC3)C2)CC1`: the Potency result is “inactive”. Same read-out and setting: to `C[C@@H]1C(=O)O[C@H]2[C@@H](O)C34[C@H]5C[C@@H](C(C)(C)C)C36[C@@H](OC(=O)[C@@H]6O)O[C@@]4(C(=O)O5)[C@@]12O` (stereo partly specified) belongs “inactive”; to `CO[C@H]1C=CO[C@@]2(C)Oc3c(C)c(O)c4c(O)c(c5c(c4c3C2=O)NC2(CCN(CC(C)C)CC2)N=5)=NC(=O)C(C)=CC=C[C@H](C)[C@H](O)[C@@H](C)[C@@H](O)[C@@H](C)[C@H](OC(C)=O)[C@H]1C`, “inactive”; to `Cc1onc(-c2c(Cl)cccc2Cl)c1CC(=O)NCc1ccc(OCC(F)(F)F)nc1`, “inactive”.

Consider `O=c1cc(N2CCOCC2)nc2c3ccccc3ccn12`, for which the Potency entry is “inactive”. `CCO[C@H]1CN(C2CCC(O)(c3ccc4c(c3)OCO4)CC2)C[C@@H]1NC(=O)CNC(=O)c1cccc(C(F)(F)F)c1` (stereo partly specified): the Potency result is “inactive”. With `CCCSc1nc(NC2CC2c2ccc(F)c(F)c2)c2nnn(C3CC(OCCO)C(O)C3O)c2n1` (stereo unspecified), the Potency result was “inactive”. For the compound `OCC(Cc1ccccc1)Nc1nc(Oc2ccc3c(c2)CCC3)nc2c1ncn2Cc1ccc(-c2ccccc2)cc1` (stereo unspecified), the Potency result is “inactive”.

With `Cc1cc(-n2c(=O)[nH]c(=O)n(C)c2=O)ccc1Oc1ccc(SC(F)(F)F)cc1`, the Potency entry was “inactive”. On to `C(#Cc1cccc(CN2CCOCC2)c1)CCN1CCCCC1`, for which the Potency entry is “inactive”. Same read-out and setting: to `CNc1ccc([N+](=O)[O-])cc1-n1cnc(-c2ccc(C(F)(F)F)cc2)c1` belongs “inactive”; to `Clc1ccc2c(c1)C1=NCCN1c1c(-c3noc(C4CC4)n3)ncn1-2`, “inactive”; to `Cc1onc(-c2ccccc2)c1C(=O)N1CCN(c2ccc([N+](=O)[O-])cc2Cl)CC1`, “inactive”. Consider `CC(=O)O[C@]1(C(C)=O)CC[C@H]2[C@@H]3C[C@H](C)C4=CC(=O)C=C[C@]4(C)[C@@]3(F)[C@@H](O)C[C@@]21C`, for which the Potency entry is “inactive”. Still for that read-out and setting: then `CC(C)S(=O)(=O)NC[C@H](C)c1ccc(-c2ccc(CCNS(C)(=O)=O)cc2)cc1`, with “inactive”. Consider `CC(C)(N)c1ncc(-c2ccc(OC(F)(F)F)cc2)[nH]1`, for which the Potency entry is “inactive”.

`CCOC(=O)[C@H](CCc1ccccc1)CC1(C(=O)N[C@H]2CCc3ccccc3N(CC(=O)O)C2=O)CCCC1`: the Potency result is “inactive”.

As to `O=C(NCC1CCN(Cc2cccc(Cl)c2)CC1)[C@@H]1CCCN(c2ncnc3c2nc2n3CCCC2)C1`, the Potency result is “inactive”. Consider `COc1cc2c(Nc3cc(F)c(Cl)c(Cl)c3)ncnc2cc1OCC1CCCN(C)CCC1`, for which the Potency result was “inactive”. As to `CON(C)C(=O)[C@H](O)[C@H](Cc1ccccc1)NC(=O)c1cc2cc(Cl)ccc2[nH]1`, the Potency entry was “inactive”. `COC1CCN(c2cccc(-c3cc(NC(C)=O)nc(-n4nc(C)cc4C)n3)n2)CC1`: the Potency result is “inactive”. For `CC(OC1OCCN(Cc2n[nH]c(=O)[nH]2)C1c1ccc(F)cc1)c1cc(C(F)(F)F)cc(C(F)(F)F)c1` (stereo unspecified), the Potency result is “inactive”. With `CN(C)C(=O)NC1CCC(CCN2CCN(c3cccc(Cl)c3Cl)CC2)CC1` (stereo unspecified), the activity change, negative = inhibition is -11.6% [at 11.2 µM] (inactive).

With `CN(C)c1nc(Cc2ccc(NC(=O)c3ccc4ccccc4c3)cc2)nc(Cl)c1CC(=O)O`, the Potency result was “inactive”.

Source of the values: PubChem BioAssay (NCATS).
